High-throughput results: PubChem BioAssay, National Center for Advancing Translational Sciences (NCATS)
This is a sample that favours compounds with a hit; in the whole collection about 1.2% have one here.
ASM inhibitor = blocks human secretory acid sphingomyelinase; P17405; placental ASM, HMU-PC fluorogenic substrate, 60 min; Potency, µM (highest dose often 57.5 µM), without a hit: top-dose activity change, negative = inhibition, most hits filed as inhibitors; actives 0.006% (n = 340,000); further: potency means the concentration at half of the fitted maximal effect
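Fluorescence read-out (Ex 386 nm, Em 447 nm) after stopping the reaction at pH 10. Enzyme: ASM from human placenta; substrate HMU-PC0, 9 uM final; 60 min, 37 °C. Compound preincubation 10 min, ambient temperature.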
TSG101-PTAP inh = blocks PTAP/TSG101 interaction to inhibit HIV-1 budding. Fluorescence polarization, FITC-PTAP peptide / Tsg101 binding. 340,000 tested, under 10 active. Potency, µM (top dose mostly 115 µM), without a hit: top-dose activity change, negative = inhibition, most hits filed as inhibitors. AID 493005. Q99816; active means well fitted inhibition curve with a large enough effect in the main read-out, with a control signal flat, not every such curve was filed as active; inconclusive means small, poorly fitted or top-dose-only effect, or effect the other way, or a change in a side signal; inactive means no such curve, though single readings can be large or run the other way; further: potency means the concentration at half of the fitted maximal effect; % of control where 0% means no effect
Target sequence (Q99816 whole entry, looked up): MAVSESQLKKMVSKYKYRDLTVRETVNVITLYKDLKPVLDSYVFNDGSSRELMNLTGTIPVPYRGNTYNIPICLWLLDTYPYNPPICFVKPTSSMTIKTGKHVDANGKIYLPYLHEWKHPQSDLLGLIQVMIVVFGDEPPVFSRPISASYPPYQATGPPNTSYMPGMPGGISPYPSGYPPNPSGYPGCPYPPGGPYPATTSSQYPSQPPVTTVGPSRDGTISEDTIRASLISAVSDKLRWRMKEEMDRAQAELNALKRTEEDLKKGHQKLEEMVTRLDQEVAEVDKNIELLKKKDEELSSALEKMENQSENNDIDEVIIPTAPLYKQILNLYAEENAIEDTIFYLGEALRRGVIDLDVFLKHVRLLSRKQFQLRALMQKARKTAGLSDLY
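Fluorescence anisotropy tracks displacement of a FITC-tagged PTAP peptide (50 nM) from the Tsg101 binding domain (10 uM), following a 20 min room-temperature incubation at pH 7.5.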
TSHR antag = blocks TSH signaling through the human TSH receptor; P16473; TSHR-expressing cells, TSH-stimulated cAMP HTRF, 2 h; stronger effect = lower value; activity change, negative = inhibition, % at 11.5 µM; actives 0.2% (n = 330,000);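 active means activity change below a set negative limit, meaning inhibition stronger than a set level, cut at about -70% in these data; inconclusive means activity change between two set negative limits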; further: on the % scale 0 is the no-effect control and ±100 the full control effect
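Inhibition of cAMP made by TSHR-expressing cells under TSH stimulation (4nM final, EC80; 2 h, 37 deg C) is quantified with a one-step lysis HTRF kit, anti-cAMP cryptate versus cAMP-d2.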
BRCA1 expr up = activators of BRCA1 expression; actives 1.1% (n = 380,000); AID 624202; Potency, µM (doses to about 46.1 µM), inactives show at the highest dose activation, usual class: activators; MCF7-BRCA1-FFLuc reporter, luminescence, 48 h; response scale: scaled: vehicle 0%, 10 µM genistein 100%; further: potency means the concentration at half of the fitted maximal effect; nearly all actives have a fitted effect of over 80% in size
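Compounds are tested at multiple concentrations on MCF7 BRCA1-luciferase reporter cells seeded at 2000 per well; after 48 h, a single luminescence end-point is taken and curves fitted to the normalized data.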
Apoferritin bind = candidate novel general anesthetic via apoferritin binding; P02791; apoferritin/1-aminoanthracene competitive binding, fluorescence; Potency, µM (highest dose often 77.5 µM), inactives show at the top dose activity change, negative = displacement, usual class: inhibitors; actives 0.074% (n = 350,000); AID 485281; further: potency means the concentration at half of the fitted maximal effect; on the % scale 0 is the no-effect control and ±100 the full control effect; nearly all actives have a fitted effect of over 20% in size
Target sequence (P02791 2-175 limits assumed): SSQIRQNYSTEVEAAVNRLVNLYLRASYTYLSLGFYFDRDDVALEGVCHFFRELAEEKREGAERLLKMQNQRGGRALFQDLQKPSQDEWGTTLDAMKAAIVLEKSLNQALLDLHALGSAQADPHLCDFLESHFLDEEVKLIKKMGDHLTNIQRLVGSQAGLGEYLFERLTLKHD
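10 uM apoferritin + 50% sat. 1-AMA, PBS; cpd 10 min RT; Ex380/Em535 endpoint; normalized to free probe vs complex; 4-param Hill fit; propofol titration as pos. ctrl.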
An asterisk follows results filed as active; ? = inconclusive; . = not tested or not shown. Unless noted, the call rests on the fitted dose curve; in most records, active means well fitted curve in the direction sought with a large enough effect; inconclusive means small, poorly fitted or top-dose-only effect, or another doubt; inactive means no such curve, though single readings can be large; an effect the other way counts as inactive or inconclusive.

SMILES | ASM inhibitor | TSG101-PTAP inh | TSHR antag | BRCA1 expr up | Apoferritin bind
C[C@@H]1C(=O)O[C@H]2C[C@@]34[C@H]5C[C@@H](C(C)(C)C)[C@]36[C@H](OC(=O)[C@H]6O)O[C@]4(C(=O)O5)[C@]21O | . | . | . | . | -8%
C[N+](C)(C)c1ccc(/C=C2\C=Cc3ccccc32)cc1 | . | . | . | -9% | .
O=C(C[n+]1ccccc1Br)c1ccc(Cl)cc1 | . | . | . | 3% | .
Cc1ccc(C)c(CSc2nnc(-c3cccnc3)o2)c1 | -2% | . | -29 | -48% | ?
Cc1cc(C)c2nc(N3CCN(C(=O)c4ccco4)CC3)sc2c1 | -4% | 0% | 4 | 13µM* | .
Cn1c(SCC(=O)c2ccccc2)nnc1-c1cccs1 | 3% | 0% | -4 | 10µM* | 2%
COc1cc(Cl)ccc1OCc1cc(C(=O)N(C)CCc2cnn(C)c2)no1 | -1% | -4% | 10 | 7.1µM* | -10%
CC(C)OC(=O)c1cn(Cc2c(F)cccc2F)c2sc(-c3ccc(NC(=O)C(C)C)cc3)c(CN(C)Cc3ccccc3)c2c1=O | . | . | . | . | -12%
CCc1c(C(=O)NCCc2ccc(N3CCCCC3)cc2)[nH]c2ccc(Cl)cc12 | . | . | -20 | . | .
CN(C)/C=C/C(=O)c1ccc(-c2ccc(Cl)cc2Cl)o1 | 3% | -1% | -4 | 11µM* | ?
COc1ccc2cc(CO)c(Cl)nc2c1 | -1% | -2% | -1 | 25% | -9%
CC(=O)c1c(O)cc(O)c(C(C)=O)c1O | 1% | -17% | -94* | -46% | -12%
Cc1ccc(C(=O)N/N=c2\oc3ccccc3cc2C(N)=O)cc1 | -4% | -1% | -8 | 42% | 7%
COc1cccc2cc(NC(=O)C3CCCCC3)c(=O)oc12 | 3% | -5% | -2 | 6.3µM* | -6%
O=C(NCc1csc(-c2ccccc2)n1)c1ccco1 | 4% | -12% | 1 | 10µM* | -17%
N/C(=N\OC(=O)CSc1ccccc1)c1ccc([N+](=O)[O-])cc1 | 0% | -9% | -23 | 11µM* | ?
COCCCC1CCN(C(=O)c2cc(COc3cc(C)ccc3C)on2)CC1 | -1% | -2% | 3 | 3.2µM* | 9%
O=C(CC1CCCC1)Nc1ccc2c(c1)CCC2 | 4% | -6% | 9 | 10µM* | ?
CC1CCCC(NC(=O)/C=C/c2c(F)cccc2Cl)C1C (stereo not given) | -3% | 1% | . | 11µM* | .
COc1ccc(-c2ccccc2C2=CC(=O)CC(C)(C)C2=O)cc1 | . | . | . | -18% | .
N#C/C(=C(/O)CN1CCN(c2ccccc2F)CC1)c1nc(-c2ccc(Cl)cc2)cs1 | 4% | -22% | 0 | -25% | -5%
Cc1nc2ccc(NC(=O)CS(=O)(=O)c3ccc(F)cc3)cc2s1 | 3% | 1% | -4 | 11µM* | .
Brc1ccc(-c2cn3cccnc3n2)cc1 | 106% | 0% | 1 | 3.5µM* | 5%
COc1cc2nc(N3CCN(C)CC3)nc(NC(C)C)c2cc1OC | . | . | . | 4% | .
COc1ccccc1OCc1cc(C(=O)N2CCCC(OCc3cccnc3)C2)no1 (stereo not given) | 1% | -2% | -1 | 7.1µM* | -10%
SMILES | ASM inhibitor | TSG101-PTAP inh | TSHR antag | BRCA1 expr up | Apoferritin bind
CN(C)c1ccc(C(I)C(I)c2ccnc3ccccc23)cc1 (stereo not given) | . | . | . | 23% | .
O=C(Nc1cccc(C(=O)O)c1)/C(=C\c1ccc2c(c1)OCO2)NC(=O)c1ccc(Br)o1 | 2% | -1% | -2 | 8.9µM* | -5%
Cc1cc(C)nc(SCC(=O)Nc2ccc3c(c2)OCO3)n1 | 3% | 0% | 9 | -15% | -6%
CCCOc1ccc(C(=O)Nc2ccc3c(c2)OCO3)cc1 | 0% | -5% | -30 | 3.2µM* | -7%
CN1CCN(c2ccc(NC(=S)NC(=O)/C=C/c3ccco3)cc2)CC1 | -6% | -2% | 43 | 4.5µM* | ?
CCn1cnc2cc(NC(=O)c3cccs3)ccc21 | 2% | -3% | 2 | 13µM* | -1%
CC(=O)SC1CC2=CC(=O)CC[C@]2(C)C2CC[C@@]3(C)C(CC[C@@]34CCC(=O)O4)C12 (stereo not given in full) | . | . | -20 | . | .
Cc1ccc2oc(-c3ccc(C)c(NC(=O)COc4ccccc4C)c3)nc2c1 | . | . | . | 18% | .
O=C(O)c1ccc2nc(-c3cc4cccc(O)c4oc3=O)[nH]c2c1 | . | . | -11 | . | 91%
COc1ccc(CN(Cc2ccccc2)C(=O)c2ccncc2)cc1COc1ccc(NC(C)=O)cc1 | . | . | . | -6% | .
CC(C)COc1ccc(C(=O)NCC2OCCc3ccccc32)cc1 (stereo not given) | . | . | . | . | -16%
COc1ccc2cc(-c3csc(-c4cccnc4)n3)ccc2c1 | -1% | -3% | -9 | ? | -19%
CCOc1ccc(/C=C/c2ccc3ccccc3[n+]2C)cc1OCC | . | . | . | -52% | .
O=c1c2nc(Br)n([C@@H]3O[C@@H]4CO[P@@](O)(=S)O[C@H]4[C@H]3O)c2nc2[nH]c(-c3ccccc3)cn12 | . | . | . | . | 0%
